CHRM4 agonist = CHRM4 agonism in calcium assay; P08173; AID 624127; activation, % at 3 µM; CHO-K1 hM4/Gqi5, Fluo-8 calcium fluorescence; vehicle 0%, full acetylcholine response 100%; 360,000 compounds, 0.14% hits;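 active = activation above the run mean over all test wells plus 3 SD, cut at about 32% in these data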;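 note: peak over basal fluorescence ratio per well then scaled between controls; 0% = DMSO wells and 100% = acetylcholine at EC100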
Target sequence (P08173 whole entry, looked up): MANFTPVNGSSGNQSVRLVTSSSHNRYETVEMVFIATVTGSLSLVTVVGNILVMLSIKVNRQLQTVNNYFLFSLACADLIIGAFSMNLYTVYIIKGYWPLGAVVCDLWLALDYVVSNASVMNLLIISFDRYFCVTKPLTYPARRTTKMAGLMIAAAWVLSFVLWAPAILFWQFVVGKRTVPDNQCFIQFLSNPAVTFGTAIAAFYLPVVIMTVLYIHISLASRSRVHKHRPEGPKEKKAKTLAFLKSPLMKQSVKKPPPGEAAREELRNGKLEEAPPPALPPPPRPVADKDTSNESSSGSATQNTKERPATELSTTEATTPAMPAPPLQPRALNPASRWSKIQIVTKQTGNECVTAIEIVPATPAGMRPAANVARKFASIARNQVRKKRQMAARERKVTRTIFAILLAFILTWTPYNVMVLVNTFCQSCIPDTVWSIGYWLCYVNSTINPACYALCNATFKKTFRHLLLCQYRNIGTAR
M1 ag parental = counter-screen for M1 agonists: effect in parental CHO-K1 cells | Fluo-8 calcium fluorescence; scaled to maximal ATP response, vehicle zero | activation, % at 3 µM | 360,000 compounds, 0.48% hits | AID 602248; in the data active = activation above about 15%;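 note: untransfected CHO-K1 host cells lacking M1 receptor as counterscreen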
CHO-K1 Ca PAM = counter-screen for M1 PAMs: effect in parental CHO-K1 cells. activation, % at 3 µM. AID 602247. 360,000 compounds, 0.02% hits. ATP EC20, Fluo-8 calcium fluorescence; 0% at ATP EC20, 100% at ATP max;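 active = activation above the run cutoff, the mean activation of all test compounds plus 3 SD, cut at about 40% in these data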;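 note: peak over basal fluorescence ratio in a 140 s read after ATP addition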
CHRM4 antagonist = CHRM4 antagonism in calcium assay; P08173; CHO-hM4 cells, ACh EC80, Fluo-8 calcium fluorescence; inhibition, % at 3 µM; 360,000 compounds, 0.73% hits; AID 624125;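 active = inhibition above its plate's cutoff, the mean inhibition of sample wells plus 3 SD, cut at about 27% in these data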;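 note: 0% = acetylcholine EC80 with DMSO and 100% = DMSO without agonist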
CHO-K1 Ca antag = nonselective inhibitor or artifact in parental CHO-K1 cells; 360,000 compounds, 0.6% hits; AID 602250; ATP-induced calcium, Fluo-8 fluorescence; inhibition, % at 3 µM;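 active = inhibition above a per-plate cutoff, the plate's mean sample inhibition plus 3 SD, cut at about 24% in these data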;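 note: 0% = DMSO plus EC80 ATP and 100% = DMSO alone without ATP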
M4 PAM = CHRM4 positive allosteric modulation; P08173; CHO-K1 hM4/Gqi5, Fluo-8 calcium fluorescence, ACh EC20; 0% = ACh EC20, 100% = maximal ACh; activation, % at 3 µM; 360,000 compounds, 0.4% hits; AID 624126;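 active = activation above its plate's cutoff, the mean activation of sample wells plus 3 SD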
Numbers without * were called inactive; ! = not active in a repeat. In the library only some 2% were active in any assay of this set; here they are far more common.

SMILES	CHRM4 agonist	M1 ag parental	CHO-K1 Ca PAM	CHRM4 antagonist	CHO-K1 Ca antag	M4 PAM
COc1ccc(CCNC(=O)c2ccco2)cc1OC	1.0	2.2	14.0	-13.2	-16.1	4.8
CCCc1cc(=O)[nH]c(SCC(=O)NC2(C#N)CCCCC2)n1	0.4	0.2	22.6	-10.8	-9.2	22.8*
COc1ccccc1-[n+]1c(C)cc(/C=C2\Sc3ccccc3N2C)cc1C	15.9	33.8*	-6.6	40.1*	51.5*	-39.8
CC1(C(=O)Nc2ccc3c(c2)OCO3)CCN1C(=O)Cc1ccc(-c2ccccc2)cc1 (stereo not drawn)	12.8	10.4	15.8	26.7*	8.1	-8.4
CN(C)CCCC(C)(O)C(C)(C)c1ccccc1 (stereo not drawn)	0.2	-0.2	9.6	9.6	-1.9	-1.8
Cc1ccc(-c2csc(NC(=O)CSC3=NCCS3)n2)cc1	3.4	0.0	-5.9	2.0	24.8*	-3.5
OCC[C@@H]1C[C@@H](O)[C@H](O)[C@@]2(CCc3ccccc3O2)O1	1.6	0.2	3.7	-6.8	-17.9	3.8
Cc1noc(-c2ccccc2)c1NC(=O)Nc1ccc(Cl)cc1	10.2	15.1*	5.7	36.9*	1.6	-58.3
CCn1c(SCC(=O)Nc2cccc(C)c2)nc2nc3c(cc2c1=O)COC(C)(C)C3	5.1	16.0*	-13.8	4.3	13.4	-21.2
CNCCC=C1c2ccccc2C=Cc2ccccc21	4.4	0.8	-2.8	89.7*	3.9	-18.1
O=C(CN(C1CCCCC1)S(=O)(=O)c1ccc(Cl)cc1)NCc1cccnc1	4.5	2.7	18.4	-7.0	-6.7	-6.8
N#Cc1ccc(CN(Nc2ccccc2)c2ccccc2)cc1	-1.9	-0.6	-12.1	-8.0	29.2*	-13.1
Cc1sc2ncnc(N3CCC(C(=O)Nc4ccc(OC(F)F)c(Cl)c4)CC3)c2c1C	1.4	0.5	3.9	-2.7	-8.2	13.1
CCCCOC(=O)/C(=C/C=C/c1ccccc1)NC(=O)c1ccccc1	3.1	1.6	8.7	-6.0	8.0	-6.0
COc1ccc(-c2cc(-c3cccs3)nc3sc(C#N)c(N)c23)cc1	0.7	0.2	5.1	8.8	2.1	-6.4
O=C(NC(=S)Nc1ccccc1N1CCCCC1)c1ccccc1	3.3	-0.5	-8.0	6.3	5.3	18.2*
CC(=O)c1ccc(NC(=O)Nc2ccc(Cl)cc2)cc1	27.5	17.0*	-0.5	5.8	19.0	-14.5
c1ccc(CCCNc2ncnc3nc[nH]c23)cc1	13.8	7.7	16.1	-10.1	-2.0	-1.3
CCc1nc2c(OCC(=O)c3ccc(F)cc3)cccn2c1N(C)C(=O)c1cccs1	13.6	3.5	-17.3	-9.2	26.5*	-3.7
O=C1c2ccccc2C(=O)N1CCCc1nc(-c2ccncc2)no1	1.0	1.4	11.1	5.4	9.0	-5.6
Cc1ccc(C)c(CN2C(=O)CSc3ccc(C(=O)NCCN4CCOCC4)cc32)c1	2.4	1.4	11.6	3.7	-12.0	0.7
C[N+]1(CC(=O)OCCCc2ccccc2)CCCCC1	0.7	0.7	4.0	-8.9	-12.1	-4.8
CN1CCN(c2ncnc3c2ncn3[C@H]2CN(Cc3ccc(C(=O)O)cc3)C[C@@H](CO)O2)CC1	0.7	0.8	11.2	-19.2	-16.3	18.3*
Cc1nn(C)c(C(=O)Nc2ccc(S(=O)(=O)NC34CC5CC(CC(C5)C3)C4)cc2)c1Br	3.3	0.6	7.8	6.7	4.7	-8.5
CCOC(=O)/C(=C\C=C1/Sc2ccccc2N1CC)C(C)=O	52.1*	37.9*	-2.4	4.0	18.2	-28.9
SMILES	CHRM4 agonist	M1 ag parental	CHO-K1 Ca PAM	CHRM4 antagonist	CHO-K1 Ca antag	M4 PAM
Cc1nc2c(nnn2Cc2ccccc2)c(=O)[nH]1	0.7	-0.1	-12.5	9.3	25.3*	-5.5
CC1=NN(c2ccc(C)cc2)C(=O)/C1=C\C=C\c1ccccc1	0.3	0.3	11.1	0.4	6.4	-7.8
CCOc1ccccc1C(=O)NC(C)c1ccc(-n2ccnc2)cc1 (stereo not drawn)	3.5	2.7	2.3	-6.8	-5.4	-2.6
Cc1c(C)c2ccc(OCC(=O)N[C@@H](Cc3c[nH]c4ccccc34)C(=O)O)cc2oc1=O	0.2	-0.3	-16.4	-5.8	29.3*	5.2
COC(=O)C(Cc1c[nH]c2ccccc12)NC(=O)c1cccs1 (stereo not drawn)	2.0	2.9	17.0	2.1	-1.4	-5.7
Cc1nn(C)c(C(=O)N/N=C/c2cc3c(cc2Br)OCO3)c1Br	1.1	4.3	3.3	-4.9	12.5	0.8
O=c1c(C(c2ccc(O)cc2)c2c(O)nc3n(c2=O)CCS3)c(O)nc2n1CCS2	-0.2	-0.3	-7.9	4.7	24.5*	-5.1
NS(=O)(=O)c1ccc(CNC(=O)C23CC4CC(CC(C4)C2)C3)cc1	0.6	-0.6	-9.3	7.5	28.5*	8.5
O=C(NCc1cccs1)c1ccc2sc([C@@H]3O[C@H](CO)[C@H](O)[C@H](O)[C@H]3O)nc2c1	0.8	0.0	20.1	-14.0	-8.6	15.7*
CCCCCCC(=O)NNC(=O)CC(=O)Nc1ccccc1C(=O)O	0.2	0.2	-0.2	0.0	-5.1	46.3*
O=C1c2cccc3c(O)ccc(c23)C(=O)N1c1ccc(Cl)cc1	74.7*	18.4*	-19.8	20.4	6.8	-23.4
Cc1ccc(NC(=O)CNc2ccc(Cl)c(Cl)c2)cc1S(=O)(=O)N(C)C	27.4	6.8	4.8	32.6*	18.5	-11.1
Cc1cc(C(=O)CSc2nc3ccccc3c(=O)[nH]2)c(C)n1CC1CCCO1 (stereo not drawn)	19.4	17.3*	1.6	27.1*	23.7*	-16.2
Cc1cc(NC(=O)CCC(=O)N(CC2CCCO2)C(C(=O)NC2CCCC2)c2cccnc2)no1 (stereo not drawn)	-0.1	0.5	-22.3	-1.4	-14.0	-1.3
C=CCOc1nc2c(c(=O)n(C)c(=O)n2C)n1Cc1ccccc1	25.4	11.8	-11.7	14.7	1.2	-33.1
Cc1nn(CC(=O)NCCCN2CCC(Cc3ccccc3)CC2)c(=O)c2cc(-c3ccccc3)nn12	10.3	4.9	-8.9	17.1	10.4	-13.6
CN(C)/C=C1\C=C2C(=O)c3ccccc3N2C1=O	64.8*	165.3*	-18.8	10.4	40.8*	-30.5
COc1ccccc1CNc1nc(-c2ccccc2CO)c2sccc2n1	4.2	0.2	8.8	1.5	-0.1	-8.0
Cc1ccc(NC(=O)COC(=O)CN2CCSC2=O)cc1Cl	4.5	6.0	28.9	-20.4	-0.5	10.8
CN(C)C(CNC(=O)CCOc1ccccc1)c1ccco1 (stereo not drawn)	1.6	0.2	2.8	-3.6	-9.3	-4.5
CCc1nc2c(OCC(=O)C(C)(C)C)cccn2c1N(C)C(=O)c1cccs1	0.3	0.0	9.8	-11.7	-6.2	5.5
O=C(NCCN1CCOCC1)c1ccc2c(c1)N(Cc1ccccc1F)C(=O)CS2	0.0	0.5	20.8	46.9*	-14.1	-16.9
COc1cc(Cl)c(C)cc1NC(=O)CCCn1c(=O)oc2ccccc21	0.9	0.1	-6.9	-12.4	6.6	30.1*
